High-throughput results (PubChem BioAssay)
Mm-Cpn inhibitor – M. maripaludis TRiC chaperonin inhibition | purified Mm-Cpn ATPase, ADP Transcreener TR-FRET | Potency, µM (doses to about 76.9 µM), for the others: at the top dose activity, negative = inhibition, actives largely listed as inhibitors | hit rate 0.031% among 330,000; also: potency is read from the fitted curve at half-maximal effect; % is scaled to controls: 0 for no effect and ±100 for the full control effect; nearly all actives have a fitted effect of over 80% in size
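Inhibition of chaperonin ATP hydrolysis is measured as reduced ADP production, detected by competitive TR-FRET in which signal falls with ADP. Final enzyme 25 nM and ATP 10 uM, reacted 30 min at 37°C.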
p53 reactivator – re-activators of mutant p53. H1299 p53-A138V BP100-luciferase reporter, luminescence, 24 h. Potency, µM (highest dose often 92.2 µM), inactives show top-dose activity change, positive = activation, most hits filed as activators. hit rate 0.063% among 320,000; also: potency is read from the fitted curve at half-maximal effect; % of control where 0% means no effect; nearly all actives have a fitted effect of over 45% in size
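H1299 (p53-null), stable ts p53-A138V + BP100-Luc; 1000 cells/well, Opti-MEM/10% FBS; cpd 4 pt, 1:5; 24 h, 37 deg C, 5% CO2; detection reagent 10 min RT; luminescence.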
ASM inhibitor – inhibitors of human secretory acid sphingomyelinase; P17405; placental ASM, HMU-PC fluorogenic substrate, 60 min; Potency, µM (top dose mostly 57.5 µM), without a hit: at the highest dose activity change, negative = inhibition, hits mostly inhibitors; hit rate 0.006% among 340,000; AID 504937; also: potency is read from the fitted curve at half-maximal effect
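HMU-PC0 cleavage (9 uM final) by human placental ASM, 60 min at 37 °C following 10 min compound exposure at RT; stopped at pH 10, fluorescence Ex 386/Em 447 nm.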
12-LOX inh – ALOX12 (human) lipoxygenase inhibition; P18054; purified 12hLO, xylenol orange hydroperoxide absorbance; Potency, µM (highest dose often 108 µM), inactives show top-dose activity change, negative = inhibition, most hits filed as inhibitors; hit rate 1.1% among 580,000; AID 1671190; also: potency is read from the fitted curve at half-maximal effect; % is scaled to controls: 0 for no effect and ±100 for the full control effect
Target sequence (P18054 whole entry, looked up): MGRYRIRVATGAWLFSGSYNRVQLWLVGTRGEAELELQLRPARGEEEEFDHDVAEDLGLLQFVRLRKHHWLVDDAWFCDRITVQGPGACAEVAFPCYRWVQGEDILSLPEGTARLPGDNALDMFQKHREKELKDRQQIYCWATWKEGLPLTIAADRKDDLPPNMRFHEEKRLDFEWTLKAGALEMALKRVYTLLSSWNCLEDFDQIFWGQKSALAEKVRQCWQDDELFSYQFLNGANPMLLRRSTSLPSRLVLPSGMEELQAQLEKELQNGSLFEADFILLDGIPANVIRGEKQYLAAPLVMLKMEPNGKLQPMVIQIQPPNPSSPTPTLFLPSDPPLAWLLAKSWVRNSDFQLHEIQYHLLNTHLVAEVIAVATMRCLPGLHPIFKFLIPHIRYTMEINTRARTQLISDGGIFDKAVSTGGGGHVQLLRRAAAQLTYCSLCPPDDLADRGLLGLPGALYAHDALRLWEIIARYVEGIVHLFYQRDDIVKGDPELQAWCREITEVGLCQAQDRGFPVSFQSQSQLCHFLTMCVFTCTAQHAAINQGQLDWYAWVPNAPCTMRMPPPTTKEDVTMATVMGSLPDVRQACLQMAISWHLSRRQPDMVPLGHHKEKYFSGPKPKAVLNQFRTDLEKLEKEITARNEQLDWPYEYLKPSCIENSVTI
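Hydroperoxide product was detected by ferrous iron/xylenol orange as the 573 to 405 nm absorbance ratio. Arachidonic acid at 40 uM (final) was turned over for 30 min at room temperature by 150 nM human 12hLO, pH 7.0 Hepes buffer, after 15 min compound preincubation.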
CCT modulator – changes cytosolic chaperonin activity; purified chaperonin ATPase assay, HTRF ADP detection, 30 min; activity change, % (concentration not given with the values), hits read low; hit rate 0.3% among 360,000; AID 651819; in the data active = activity change below about -30%; also: % is scaled to controls: 0 for no effect and ±100 for the full control effect
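We incubate TRiC, 40 or 20 nM final, with library compounds at 76 uM and 10 uM ATP for 30 min at 37 °C. ADP formed is detected with Transcreener HTRF reagents after 30 min at room temperature.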
PINK1 modulator – changes PINK1 expression. PINK1 immunofluorescence, high-content cytometry, 24 h. hit rate 0.2% among 410,000. Potency, µM (highest dose often 76.6 µM), for inactives: at the top dose activation (PINK1 increase), most hits filed as activators; active = well fitted activation curve with a large enough effect; inconclusive = small, poorly fitted or top-dose-only effect; cell line not stated here; also: potency is read from the fitted curve at half-maximal effect; % of control where 0% means no effect; nearly all actives have a fitted effect of over 65% in size
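Stable cell line treated 24 h with compounds at 5 concentrations (CCCP controls), then fixed and immunostained for PINK1 plus nuclear and cell stains; PINK1 immunofluorescence quantified by laser-scanning microplate cytometry.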
Active calls of the source: *; i = inactive; ? = inconclusive; . = not tested or not shown; [ ] = another dose, or the depositor's remark. Shown are actives, neighbours in structure and some others; about 1.4% of the full set was active somewhere. Unless noted, calls follow the shape of the dose curve; as a rule, active = well fitted curve in the direction sought with a large enough effect; inconclusive = small, poorly fitted or top-dose-only effect, or another doubt; inactive = no such curve, though single readings can be large; an effect the other way counts as inactive or inconclusive.

SMILES	Mm-Cpn inhibitor	p53 reactivator	ASM inhibitor	12-LOX inh	CCT modulator	PINK1 modulator
COCCOc1ccc(C(=O)N[C@@H]2CN(C(=O)Nc3ccc(OC(F)(F)F)cc3)CCC[C@H]2O)cc1	.	.	.	-2%	.	.
Cc1cnc(NC(=O)[C@@H](NC(=O)c2ccccc2F)C(C)C)s1	.	.	.	-8%	.	.
CCCNc1nc(-c2ccc(S(=O)(=O)N3CCCCCC3)cc2)cs1	.	.	.	32µM*	.	.
COC(=O)c1c(C)[nH]c(C(=O)OC(C)C(=O)NC2CCCCC2)c1C (centres undefined)	.	.	.	3%	.	.
COC(=O)C1=C(C)N(Cc2ccccc2)C(=S)NC1c1cccc(Br)c1 (centres undefined)	.	.	.	40µM*	.	.
Cc1cn(C2OC(COC(=O)c3ccccc3)C(OC(=O)c3ccccc3)C2OC(=O)c2ccccc2)c(=O)[nH]c1=O (centres undefined)	0%	-11%	0%	11%	-1	-1%[38.3 µM]
CCc1nnc(N/N=C/c2cccs2)n1N	0%	24%	-3%	-16%	-43*	-1%
COc1ccc(Cc2c(-c3ccccc3)nc3ccc(Br)cn23)c(C)c1	.	.	.	?	1	32µM*
COc1ccc(NC(=O)C2CC(=O)N(Cc3ccc(C)cc3)C2)cc1S(=O)(=O)N1CCCCC1 (centres undefined)	2%	-1%	-4%	?	0	2%
Cc1cccc(-n2cc(-c3ccccc3)c3c(N4CCN(CCO)CC4)ncnc32)c1	.	.	.	-21%	.	.
CCOCCOC(=O)COc1ccc2c(=O)c(Oc3cc(C)ccc3C)coc2c1	.	.	.	28%	.	.
CC(CCc1ccco1)NC(=O)CCc1nnc2ccc(N3CCOCC3)nn12 (centres undefined)	.	.	.	-2%	.	.
O=C1CCCC2=C1C(c1ccc(O)c(Br)c1)C1=C(CCCC1=O)O2	.	.	.	2%	.	.
COc1cc(C2(c3ccc(O)c(OC)c3)C(=O)Nc3c(C)cc(Br)cc32)ccc1O	.	.	-8%	25µM*	-1	10%
CC(=O)NC1(C)CCN(Cc2ccccc2-c2cccc(C(C)=O)c2)C1 (centres undefined)	.	.	.	35µM*	.	.
O=C1NC2(CCN(CC3CCCCC3)CC2)Oc2ccccc21	.	.	.	-19%[176 µM]	.	.
Cc1ccc(-c2cc(C(=O)Nc3nccs3)c3ccccc3n2)o1	-2%	0%	8%	1.4µM*	1	4%
CCOC(=O)c1c(NC(=O)Cn2nnc(-c3ccccc3)n2)sc(CC)c1C	.	.	.	13µM*	.	.
C=Cc1cc2c(cc1O)CCC1C2CCC2(C)C(O)CCC12 (centres undefined)	.	.	-8%	?	-2	-1%
Cc1ccc(-n2c(C)cc(/C=N/NC(N)=S)c2C)cc1	-4%	17%	0%	45µM*	0	1%
Cc1cccc2cc(CN(Cc3cccnc3)C(=O)C(C)C)c(=O)[nH]c12	.	.	.	2%	.	.
COc1ccccc1C1/C(=C(\O)c2ccc3c(c2)OCCO3)C(=O)C(=O)N1Cc1cccnc1 (centres undefined)	-8%	?	-3%	-18%	-5	0%
Cc1nc2cc(NC(=O)c3ccc(N4C(=O)CCC4=O)cc3)ccc2s1	1%	-3%	-1%	0%	-76*	1%
Cc1nn(CC(=O)Nc2ccc3c(c2)OCCO3)c(C)c1[N+](=O)[O-]	0%	-1%	0%	9%	-33*	2%
C[C@H](CO)N1C[C@H](C)[C@@H](CN(C)C(=O)c2cnccn2)Oc2cc(C#CCC3CCCC3)ccc2S1(=O)=O	.	.	.	35µM*	2	1%
SMILES	Mm-Cpn inhibitor	p53 reactivator	ASM inhibitor	12-LOX inh	CCT modulator	PINK1 modulator
CCCC(=O)NNc1cc(=O)c2c(=O)n(C)c(=O)n(C)c2[nH]1	0%	-2%	4%	16µM*	-1	-1%
O=C(c1ccccc1)N1CCCC(n2cc(-c3nc(-c4ccccc4)no3)nn2)C1 (centres undefined)	.	.	.	3%	.	.
CC1CCN(S(=O)(=O)c2ccc(Cl)cc2)CC1	1%	3%	2%	-19%	-43*	-1%[38.3 µM]
CSc1nnc(-c2ccccc2)c(-c2ccccc2)n1	3%	-6%	-4%	2%	1	0%
N#Cc1c(-c2ccco2)cc(-c2ccc(F)cc2)nc1N	-2%	3%	i	5.6µM*	0	8%
O=C(CN1C(=O)/C(=C/c2ccco2)SC1=S)Nc1ccc(C(=O)O)c(O)c1	-6%	-2%	42%	28µM*	0	-1%
COc1ccccc1C(=O)NC(=S)/C=C1/N(C)c2ccccc2C1(C)C	-19%	3%	-12%	28µM*	-7	5%
N#Cc1c(-c2ccc(Cl)cc2)cc(-c2ccccc2)nc1SCC(=O)O	-1%	-1%	13%	11µM*	1	-1%
CCN(CC(=O)NC(C)(C)C)C(=O)c1cccc(C#N)c1	.	.	.	-10%	.	.
Cc1cc(NC(=O)Cc2ccccc2C)no1	-1%	.	0%	?	0	-1%
O=S(=O)(c1ccc2ccccc2c1)N1CCOCC1	1%	-2%	3%	-2%	-2	0%
O=C(NCCn1ccn2nc(-c3ccc(F)cc3)cc2c1=O)c1ccc2[nH]ccc2c1	.	.	.	7%	.	.
COC(=O)C1=C(CCc2ccccc2)NC(=O)NC1c1ccc(Cl)cc1 (centres undefined)	.	.	-5%	35µM*	-4	2%
CCc1nnc(N/N=C/c2c(Cl)cccc2Cl)n1N	-3%	-4%	1%	14%	-1	-2%[38.3 µM]
O=C(NCc1ccccc1F)c1cccs1	0%	0%	-1%	12%	-37*	2%[38.3 µM]
Cc1ccc(OCC(=O)NNC(=S)NC(=O)COc2ccccc2)cc1	.	.	.	11µM*	.	.
CCN1CCN(C(c2ccc(C(F)(F)F)cc2)c2ccc3cccnc3c2O)CC1 (centres undefined)	-8%	18%	-2%	8.9µM*	-1	13%
COc1ccc(C2/C(=C(\O)c3ccc4c(c3)OCCO4)C(=O)C(=O)N2Cc2cccnc2)cc1 (centres undefined)	?	11%	-1%	-20%	-58*	0%
Nc1sc(-c2ccccc2)cc1C(=O)NCCc1ccc(Cl)cc1	.	.	.	40µM*	.	.
CCOC(=O)C1CCCN(CC(=O)c2cc(C)n(C3CCS(=O)(=O)C3)c2C)C1 (centres undefined)	.	.	.	-21%	.	.
c1ccc2c(Nc3ccc4c(c3)OCCO4)c3c(nc2c1)CCCC3	3%	-5%	-2%	-10%	2	40µM*
O=C1CC(c2ccccc2OCc2ccccc2F)c2cn[nH]c2N1 (centres undefined)	.	.	.	10%	.	.
Cc1cc(C(=O)N(Cc2ccc(C(N)=O)cc2)C2CC2)sc1C	.	.	.	30%	.	.
CCOC(=O)c1[nH]c(C)c(/C(Br)=C/Br)c1C	.	.	.	6.3µM*	.	.
COc1cccc(C2=Cc3ccc(F)cc3C(CC(C)=O)N2c2ccc(-c3cncnc3)cc2)c1 (centres undefined)	.	.	.	32µM*	0	1%
SMILES	Mm-Cpn inhibitor	p53 reactivator	ASM inhibitor	12-LOX inh	CCT modulator	PINK1 modulator
CCOCCOC(=O)c1nc2ccccc2nc1Nc1cc(C)cc(C)c1	.	.	.	7.1µM*	.	.
Fc1ccc(-c2cc(C(F)(F)F)nc(NCc3ccccc3)n2)cc1	.	.	.	-18%	.	10%
O=C(COC(=O)Cc1ccc(F)cc1)NCc1ccc(Cl)cc1	.	.	.	-2%	.	.
NC(=O)COC(=O)c1cc(-c2ccco2)nc2ccccc12	-6%	-10%	466%	28µM*	-2	2%
O=C1c2cc(N3CCOCC3)nc(-c3ccccc3)c2CN1Cc1ccccc1	.	.	.	-5%[176 µM]	.	.
Cc1ccc(Cl)cc1NC(=O)CCn1cnc2c1c(=O)n(C)c(=O)n2C	.	.	.	10%	.	.
